For assay [1], the target named is T1, Muscle, skeletal receptor tyrosine-protein kinase (Homo sapiens) (UniProt O15146).
T1 sequence (whole entry): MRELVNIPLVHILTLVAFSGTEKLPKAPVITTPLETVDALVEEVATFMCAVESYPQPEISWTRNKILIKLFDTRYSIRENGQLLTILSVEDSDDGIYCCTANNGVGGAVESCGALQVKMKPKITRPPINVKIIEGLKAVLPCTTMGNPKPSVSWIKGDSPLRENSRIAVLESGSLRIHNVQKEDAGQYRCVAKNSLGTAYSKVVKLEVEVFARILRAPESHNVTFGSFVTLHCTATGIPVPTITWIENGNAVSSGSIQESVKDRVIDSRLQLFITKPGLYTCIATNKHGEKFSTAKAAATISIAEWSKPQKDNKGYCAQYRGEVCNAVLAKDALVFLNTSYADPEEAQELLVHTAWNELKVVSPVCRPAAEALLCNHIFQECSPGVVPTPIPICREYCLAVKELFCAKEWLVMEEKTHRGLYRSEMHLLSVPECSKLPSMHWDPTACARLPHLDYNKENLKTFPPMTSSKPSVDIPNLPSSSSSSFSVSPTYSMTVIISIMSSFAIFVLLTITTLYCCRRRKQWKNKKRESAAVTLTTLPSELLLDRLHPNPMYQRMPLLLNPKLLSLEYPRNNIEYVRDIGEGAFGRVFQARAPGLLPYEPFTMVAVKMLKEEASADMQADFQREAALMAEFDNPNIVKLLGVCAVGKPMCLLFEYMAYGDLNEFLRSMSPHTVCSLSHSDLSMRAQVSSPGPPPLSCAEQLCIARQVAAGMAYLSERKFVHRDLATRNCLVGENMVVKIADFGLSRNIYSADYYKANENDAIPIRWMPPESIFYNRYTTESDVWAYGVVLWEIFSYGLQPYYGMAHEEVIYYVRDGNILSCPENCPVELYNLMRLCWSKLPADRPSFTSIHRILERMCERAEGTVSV
Conditions: at 1 µM.

Assay [2] deals with T1, Muscle, skeletal receptor tyrosine-protein kinase (Homo sapiens). The settings on record: at 10 µM.
The target of assay [3] is T2, Serine/threonine-protein kinase Nek11 (Homo sapiens) (UniProt Q8NG66).
T2 sequence (whole entry): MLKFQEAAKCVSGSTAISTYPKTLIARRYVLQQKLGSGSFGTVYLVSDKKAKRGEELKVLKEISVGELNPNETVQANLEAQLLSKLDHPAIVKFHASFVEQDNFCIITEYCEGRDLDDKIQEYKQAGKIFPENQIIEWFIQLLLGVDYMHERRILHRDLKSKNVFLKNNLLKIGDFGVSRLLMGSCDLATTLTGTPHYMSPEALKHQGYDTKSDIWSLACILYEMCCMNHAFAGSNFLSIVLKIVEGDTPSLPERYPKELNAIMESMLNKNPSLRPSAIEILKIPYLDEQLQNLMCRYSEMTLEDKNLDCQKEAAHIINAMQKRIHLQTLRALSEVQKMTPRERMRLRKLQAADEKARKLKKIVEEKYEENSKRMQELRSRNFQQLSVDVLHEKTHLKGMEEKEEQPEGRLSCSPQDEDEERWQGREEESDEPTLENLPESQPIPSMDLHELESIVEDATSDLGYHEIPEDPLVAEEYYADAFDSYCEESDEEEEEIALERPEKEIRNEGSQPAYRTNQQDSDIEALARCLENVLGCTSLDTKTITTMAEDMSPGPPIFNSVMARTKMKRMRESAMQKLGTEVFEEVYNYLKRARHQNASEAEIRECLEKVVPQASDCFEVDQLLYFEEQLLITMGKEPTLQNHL
The settings on record: at 1 µM.

The target in assay [4] is T2, Serine/threonine-protein kinase Nek11 (Homo sapiens). The settings on record: at 10 µM.
Assay [5] has as its target T3, Serine/threonine-protein kinase Nek2 (Homo sapiens) (UniProt P51955).
T3 sequence (whole entry): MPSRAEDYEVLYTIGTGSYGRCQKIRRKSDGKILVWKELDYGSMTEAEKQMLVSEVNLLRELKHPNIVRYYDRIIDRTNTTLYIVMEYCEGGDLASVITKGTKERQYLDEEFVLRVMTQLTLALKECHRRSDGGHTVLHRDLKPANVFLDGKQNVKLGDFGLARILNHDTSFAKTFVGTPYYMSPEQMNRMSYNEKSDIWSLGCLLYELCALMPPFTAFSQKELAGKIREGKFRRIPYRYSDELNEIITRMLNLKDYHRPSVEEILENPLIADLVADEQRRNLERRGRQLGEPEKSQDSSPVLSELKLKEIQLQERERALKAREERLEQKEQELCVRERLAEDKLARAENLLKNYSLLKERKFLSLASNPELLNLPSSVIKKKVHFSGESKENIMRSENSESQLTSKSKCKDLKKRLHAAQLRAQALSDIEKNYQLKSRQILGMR
Conditions: at 1 µM.

The target in assay [6] is T3, Serine/threonine-protein kinase Nek2 (Homo sapiens). Conditions: at 10 µM.
In assay [7] the target is T4, Serine/threonine-protein kinase Nek3 (Homo sapiens) (UniProt P51956).
T4 sequence (whole entry): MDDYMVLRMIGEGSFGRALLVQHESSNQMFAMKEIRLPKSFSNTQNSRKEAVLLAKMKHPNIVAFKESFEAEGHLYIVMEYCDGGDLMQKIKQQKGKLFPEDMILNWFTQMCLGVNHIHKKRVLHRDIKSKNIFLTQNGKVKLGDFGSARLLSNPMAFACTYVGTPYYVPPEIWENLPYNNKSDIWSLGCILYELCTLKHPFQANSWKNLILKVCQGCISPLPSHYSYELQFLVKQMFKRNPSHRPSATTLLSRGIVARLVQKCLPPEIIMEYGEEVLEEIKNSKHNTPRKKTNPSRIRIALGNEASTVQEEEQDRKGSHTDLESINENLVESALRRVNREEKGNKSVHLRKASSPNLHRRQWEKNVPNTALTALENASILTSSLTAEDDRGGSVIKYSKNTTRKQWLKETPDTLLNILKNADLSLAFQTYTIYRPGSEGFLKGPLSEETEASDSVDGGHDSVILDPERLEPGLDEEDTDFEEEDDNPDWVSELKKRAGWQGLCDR
The settings on record: at 1 µM.

Assay [8] addresses T4, Serine/threonine-protein kinase Nek3 (Homo sapiens). The settings on record: at 10 µM.
In assay [9] the target is Serine/threonine-protein kinase tousled-like 2 (Homo sapiens) (UniProt Q86UE8). Conditions: at 1 µM.
The target is the same in assay [10]. The settings on record: at 10 µM.
The target of assay [11] is T5, Testis-specific serine/threonine-protein kinase 1 (Homo sapiens) (UniProt Q9BXA7).
T5 sequence (whole entry): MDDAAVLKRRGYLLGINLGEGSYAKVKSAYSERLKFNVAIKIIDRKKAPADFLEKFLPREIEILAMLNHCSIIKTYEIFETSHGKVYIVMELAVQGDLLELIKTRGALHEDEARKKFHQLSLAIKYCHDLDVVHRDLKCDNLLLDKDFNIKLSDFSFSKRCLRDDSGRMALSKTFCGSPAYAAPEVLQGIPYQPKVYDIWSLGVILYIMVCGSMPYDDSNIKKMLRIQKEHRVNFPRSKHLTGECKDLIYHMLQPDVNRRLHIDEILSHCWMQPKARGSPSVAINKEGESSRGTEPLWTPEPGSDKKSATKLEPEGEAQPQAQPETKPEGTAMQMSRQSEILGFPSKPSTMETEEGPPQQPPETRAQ
The settings on record: at 1 µM.

In assay [12] the target is T5, Testis-specific serine/threonine-protein kinase 1 (Homo sapiens). The settings on record: at 10 µM.
Assay [13] has as its target T6, Testis-specific serine/threonine-protein kinase 2 (Homo sapiens) (UniProt Q96PF2).
T6 sequence (whole entry): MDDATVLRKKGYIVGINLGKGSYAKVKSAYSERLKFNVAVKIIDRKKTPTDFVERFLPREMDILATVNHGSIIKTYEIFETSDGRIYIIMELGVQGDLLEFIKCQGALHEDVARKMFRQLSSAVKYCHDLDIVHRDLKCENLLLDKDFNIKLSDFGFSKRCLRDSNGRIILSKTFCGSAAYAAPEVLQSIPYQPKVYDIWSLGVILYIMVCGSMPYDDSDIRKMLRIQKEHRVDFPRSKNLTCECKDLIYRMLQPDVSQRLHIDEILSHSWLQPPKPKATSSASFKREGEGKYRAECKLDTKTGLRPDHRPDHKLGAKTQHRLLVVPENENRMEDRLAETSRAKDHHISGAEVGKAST
Conditions: at 10 µM.

Assay [14] concerns the target T7, Tyrosine-protein kinase Tec (Homo sapiens) (UniProt P42680).
T7 sequence (whole entry): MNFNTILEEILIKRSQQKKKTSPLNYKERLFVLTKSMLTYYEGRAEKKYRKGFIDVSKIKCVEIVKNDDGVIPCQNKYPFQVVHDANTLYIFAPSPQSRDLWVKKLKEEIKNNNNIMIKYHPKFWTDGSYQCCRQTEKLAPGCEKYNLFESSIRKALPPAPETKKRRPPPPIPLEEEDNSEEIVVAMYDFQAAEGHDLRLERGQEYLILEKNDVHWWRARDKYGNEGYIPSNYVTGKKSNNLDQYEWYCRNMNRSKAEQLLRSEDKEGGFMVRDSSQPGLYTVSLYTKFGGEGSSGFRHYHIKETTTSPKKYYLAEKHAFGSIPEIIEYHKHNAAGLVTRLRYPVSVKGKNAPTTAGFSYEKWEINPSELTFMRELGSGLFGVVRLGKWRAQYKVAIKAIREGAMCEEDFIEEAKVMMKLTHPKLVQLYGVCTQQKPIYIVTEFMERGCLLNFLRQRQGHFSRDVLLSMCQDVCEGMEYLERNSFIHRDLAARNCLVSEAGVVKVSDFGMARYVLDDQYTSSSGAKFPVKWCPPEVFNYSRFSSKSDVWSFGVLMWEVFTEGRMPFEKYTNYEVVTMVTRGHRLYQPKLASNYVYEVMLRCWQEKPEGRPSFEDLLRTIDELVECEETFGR
The settings on record: at 1 µM.

The target in assay [15] is T7, Tyrosine-protein kinase Tec (Homo sapiens). The settings on record: at 10 µM.
The target of assay [16] is Angiopoietin-1 receptor (Homo sapiens) (UniProt Q02763). Conditions: at 1 µM.
For assay [17] the target is unchanged. The settings on record: at 10 µM.
Assay [18] addresses High affinity nerve growth factor receptor (Homo sapiens) (UniProt P04629). Conditions: at 1 µM.
Assay [19] has the same target. Conditions: at 10 µM.
Assay [20] deals with BDNF/NT-3 growth factors receptor (Homo sapiens) (UniProt Q16620). Conditions: at 1 µM.

For three compounds, residual activity results are on record in ChEMBL document CHEMBL2218924, “A broad activity screen in support of a chemogenomic map for kinase signalling research and drug discovery” (Biochem J, 2013).

Structures are written as SMILES.

Sequence of BDNF/NT-3 growth factors receptor (Homo sapiens) (Q16620 32-822 limits assumed): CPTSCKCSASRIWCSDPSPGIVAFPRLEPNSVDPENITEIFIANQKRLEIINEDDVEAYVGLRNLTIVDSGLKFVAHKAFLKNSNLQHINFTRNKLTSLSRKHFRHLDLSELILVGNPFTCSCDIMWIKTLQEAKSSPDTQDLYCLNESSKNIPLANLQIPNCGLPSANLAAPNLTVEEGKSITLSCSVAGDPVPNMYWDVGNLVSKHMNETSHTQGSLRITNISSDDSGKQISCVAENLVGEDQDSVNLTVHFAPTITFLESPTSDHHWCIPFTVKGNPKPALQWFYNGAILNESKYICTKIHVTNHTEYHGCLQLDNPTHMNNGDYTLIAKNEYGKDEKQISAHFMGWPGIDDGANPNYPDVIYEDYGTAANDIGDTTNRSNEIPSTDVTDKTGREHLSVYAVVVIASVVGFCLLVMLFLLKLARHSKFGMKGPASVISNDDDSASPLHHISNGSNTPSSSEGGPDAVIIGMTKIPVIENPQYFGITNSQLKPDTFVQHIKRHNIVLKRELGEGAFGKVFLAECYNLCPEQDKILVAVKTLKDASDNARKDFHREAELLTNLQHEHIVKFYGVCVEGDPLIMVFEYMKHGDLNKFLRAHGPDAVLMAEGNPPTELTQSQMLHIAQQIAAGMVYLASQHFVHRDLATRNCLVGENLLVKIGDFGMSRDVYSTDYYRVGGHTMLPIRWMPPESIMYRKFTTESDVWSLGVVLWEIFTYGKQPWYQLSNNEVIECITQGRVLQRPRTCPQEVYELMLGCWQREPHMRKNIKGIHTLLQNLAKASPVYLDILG
Sequence of Angiopoietin-1 receptor (Homo sapiens) (Q02763 whole entry): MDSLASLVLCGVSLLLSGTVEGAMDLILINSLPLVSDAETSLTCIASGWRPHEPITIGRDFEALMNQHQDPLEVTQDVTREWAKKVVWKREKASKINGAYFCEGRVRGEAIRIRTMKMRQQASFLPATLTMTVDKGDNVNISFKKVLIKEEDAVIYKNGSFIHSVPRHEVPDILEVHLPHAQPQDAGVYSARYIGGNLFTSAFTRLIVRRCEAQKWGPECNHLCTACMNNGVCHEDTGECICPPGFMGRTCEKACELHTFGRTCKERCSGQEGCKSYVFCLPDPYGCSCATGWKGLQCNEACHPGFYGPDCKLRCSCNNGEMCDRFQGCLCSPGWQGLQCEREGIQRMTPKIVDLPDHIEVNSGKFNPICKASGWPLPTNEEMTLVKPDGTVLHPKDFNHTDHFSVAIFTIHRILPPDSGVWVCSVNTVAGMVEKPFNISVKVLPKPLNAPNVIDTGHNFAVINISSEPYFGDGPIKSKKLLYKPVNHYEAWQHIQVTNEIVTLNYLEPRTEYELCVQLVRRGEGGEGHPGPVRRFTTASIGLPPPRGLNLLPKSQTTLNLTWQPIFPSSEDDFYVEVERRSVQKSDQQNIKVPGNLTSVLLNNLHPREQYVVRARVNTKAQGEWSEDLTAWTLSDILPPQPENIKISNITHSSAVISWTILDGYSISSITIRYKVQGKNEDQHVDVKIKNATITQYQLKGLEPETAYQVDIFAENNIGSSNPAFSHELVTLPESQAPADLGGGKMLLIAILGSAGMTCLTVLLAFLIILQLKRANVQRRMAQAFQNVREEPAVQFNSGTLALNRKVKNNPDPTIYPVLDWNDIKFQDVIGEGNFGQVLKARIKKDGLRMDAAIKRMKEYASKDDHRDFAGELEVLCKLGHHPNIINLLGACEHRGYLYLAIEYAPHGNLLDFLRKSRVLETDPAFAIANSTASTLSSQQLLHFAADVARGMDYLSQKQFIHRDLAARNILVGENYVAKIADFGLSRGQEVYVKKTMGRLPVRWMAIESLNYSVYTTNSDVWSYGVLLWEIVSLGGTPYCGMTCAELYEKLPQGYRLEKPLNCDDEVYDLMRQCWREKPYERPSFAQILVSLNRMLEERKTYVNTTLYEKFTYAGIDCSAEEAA
Sequence of High affinity nerve growth factor receptor (Homo sapiens) (P04629 33-796 limits assumed): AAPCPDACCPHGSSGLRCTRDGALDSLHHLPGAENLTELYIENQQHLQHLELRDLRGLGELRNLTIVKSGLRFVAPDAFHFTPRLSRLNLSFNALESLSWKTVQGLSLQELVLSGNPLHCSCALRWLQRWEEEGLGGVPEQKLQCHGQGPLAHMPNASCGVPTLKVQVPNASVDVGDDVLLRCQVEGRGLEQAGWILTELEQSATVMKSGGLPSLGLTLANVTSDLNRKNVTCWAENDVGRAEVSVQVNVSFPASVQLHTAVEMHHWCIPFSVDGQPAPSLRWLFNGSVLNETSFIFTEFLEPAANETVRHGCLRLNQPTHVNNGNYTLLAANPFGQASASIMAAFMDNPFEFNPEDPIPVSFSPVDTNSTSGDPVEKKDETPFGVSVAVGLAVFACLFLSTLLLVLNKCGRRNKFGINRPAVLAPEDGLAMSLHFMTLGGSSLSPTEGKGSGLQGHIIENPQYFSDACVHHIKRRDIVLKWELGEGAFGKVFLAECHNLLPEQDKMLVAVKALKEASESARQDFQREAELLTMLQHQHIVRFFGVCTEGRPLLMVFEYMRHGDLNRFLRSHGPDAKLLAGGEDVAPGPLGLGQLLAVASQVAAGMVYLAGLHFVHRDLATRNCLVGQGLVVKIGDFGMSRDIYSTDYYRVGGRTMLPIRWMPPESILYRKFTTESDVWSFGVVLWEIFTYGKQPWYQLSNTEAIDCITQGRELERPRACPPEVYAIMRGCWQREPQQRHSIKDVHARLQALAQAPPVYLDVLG
Sequence of Serine/threonine-protein kinase tousled-like 2 (Homo sapiens) (Q86UE8 whole entry, looked up): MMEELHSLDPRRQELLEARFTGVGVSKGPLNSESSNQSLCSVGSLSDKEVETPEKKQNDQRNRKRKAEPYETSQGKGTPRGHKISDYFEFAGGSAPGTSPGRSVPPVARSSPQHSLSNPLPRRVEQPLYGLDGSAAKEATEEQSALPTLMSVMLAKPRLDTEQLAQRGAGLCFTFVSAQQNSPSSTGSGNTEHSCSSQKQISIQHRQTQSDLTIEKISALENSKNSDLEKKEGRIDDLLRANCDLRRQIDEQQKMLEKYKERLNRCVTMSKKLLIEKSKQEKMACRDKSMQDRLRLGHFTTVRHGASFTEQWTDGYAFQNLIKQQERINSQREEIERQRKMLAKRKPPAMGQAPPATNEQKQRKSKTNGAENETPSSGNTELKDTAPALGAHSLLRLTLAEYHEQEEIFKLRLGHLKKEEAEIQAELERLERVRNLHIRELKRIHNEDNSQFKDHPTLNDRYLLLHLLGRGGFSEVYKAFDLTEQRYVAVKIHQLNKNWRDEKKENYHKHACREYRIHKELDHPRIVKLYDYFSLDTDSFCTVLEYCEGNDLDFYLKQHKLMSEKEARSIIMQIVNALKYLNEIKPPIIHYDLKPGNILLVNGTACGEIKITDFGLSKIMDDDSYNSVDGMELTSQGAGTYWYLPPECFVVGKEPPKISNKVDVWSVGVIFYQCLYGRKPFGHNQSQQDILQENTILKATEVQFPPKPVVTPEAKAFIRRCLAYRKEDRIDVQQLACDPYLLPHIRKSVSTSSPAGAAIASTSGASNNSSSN

With `O=C1NC(=O)/C(=C/c2ccc3c(c2)OC(F)(F)O3)S1`, the residual activity in assay [1] amounted to 110%; in assay [2], 89%; in assay [3], 80%; in assay [4], 82%; in assay [5], 97%; in assay [6], 94%. For the same compound, the residual activity in assay [7] came out at 117%; in [8], 88%; in assay [9], 112%; in assay [10], 97%; in [11] it was 99%; in [12] it was 91%. Moreover, the residual activity in assay [13] was determined as 97%; in [14], 83%; in assay [15] it was 80%; in [16] it was 94%; in assay [17], 85%; in assay [18], 86%. Besides, the residual activity in assay [19] worked out at 60%; in assay [20] it was 44%.
Turning to `COc1ccc(CNc2nc(N(CCO)CCO)nc3c2ncn3C(C)C)cc1`, the residual activity was 86% in [1]; 73% in [2]; 53% in assay [3]; 64% in assay [4]; 90% in assay [5]; 85% in [6]. In addition, the residual activity turned out to be 71% in assay [7]; 90% in assay [8]; 83% in [9]; 85% in assay [10]; 86% in assay [11]; 70% in [12]. Moreover, the residual activity in assay [13] turned out to be 87%; in assay [14] it was 103%; in [15], 79%; in assay [16], 101%; in [17], 80%; in assay [18], 75%. For the same compound, the residual activity came to 56% in assay [19] and 72% in [20].
Consider `Cc1cc(Nc2nc(-c3ccccc3)nc3ccccc23)n[nH]1`, for which the residual activity in assay [1] was 21%; in assay [2], 4%; in [3], 66%; in [4], 50%; in [6], 66%; in [7], 76%. The residual activity in [8] is 78%; in assay [9], 62%; in assay [10], 17%; in [11] it was 72%; in assay [12], 25%; in assay [13], 67%. Also, the residual activity in [14] is 38%; in [15], 4%; in assay [16], 77%; in assay [17], 6%; in assay [18] it was -2%; in assay [19], -1%. Besides, the residual activity in assay [20] was 1%.
